According to PubChem BioAssay (NCATS):
Inconclusive results are not listed. The source made the active and inactive calls. Unless noted, calls come from the whole dose curve.

Legend:
[1] = qHTS assay for small molecule agonists of retinoid X receptor alpha signaling (AID 588544); details: HEK293T RXRa-UAS-bla, beta-lactamase reporter, 18 h; 530 nm emission;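 for activation: 0% = DMSO basal wells and 100% = reference agonist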
[2] = molecular target: Retinoic acid receptor RXR-alpha (Homo sapiens) (UniProt P19793); experiment: as above; details: HEK293T RXRa-UAS-bla, beta-lactamase reporter, 18 h; series mostly up to 76.7 µM
Chain of Retinoic acid receptor RXR-alpha (Homo sapiens) (P19793 whole entry, looked up): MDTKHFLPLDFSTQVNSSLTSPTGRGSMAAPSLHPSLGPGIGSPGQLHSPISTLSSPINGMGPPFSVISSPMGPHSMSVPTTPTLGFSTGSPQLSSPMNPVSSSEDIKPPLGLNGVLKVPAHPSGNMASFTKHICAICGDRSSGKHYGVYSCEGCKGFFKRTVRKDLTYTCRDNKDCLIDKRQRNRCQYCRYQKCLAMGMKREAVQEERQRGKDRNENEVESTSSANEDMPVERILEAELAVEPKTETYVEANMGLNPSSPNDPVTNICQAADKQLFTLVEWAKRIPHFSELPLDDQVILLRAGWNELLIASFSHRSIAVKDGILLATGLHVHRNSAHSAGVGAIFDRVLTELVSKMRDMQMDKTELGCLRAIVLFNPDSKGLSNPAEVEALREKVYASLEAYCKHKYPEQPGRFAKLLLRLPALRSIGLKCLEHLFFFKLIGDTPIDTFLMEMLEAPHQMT

[3] = molecular target: Thyroid hormone receptor beta (Homo sapiens) (UniProt P10828); experiment: qHTS assay for small molecule agonists of thyroid hormone receptor beta signaling (AID 588545); details: TR-UAS-bla GripTite HEK 293, beta-lactamase ratio, agonist mode, 18 h, percent of T3 response, DMSO as zero; series mostly up to 76.7 µM
Chain of Thyroid hormone receptor beta (Homo sapiens) (P10828 whole entry, looked up): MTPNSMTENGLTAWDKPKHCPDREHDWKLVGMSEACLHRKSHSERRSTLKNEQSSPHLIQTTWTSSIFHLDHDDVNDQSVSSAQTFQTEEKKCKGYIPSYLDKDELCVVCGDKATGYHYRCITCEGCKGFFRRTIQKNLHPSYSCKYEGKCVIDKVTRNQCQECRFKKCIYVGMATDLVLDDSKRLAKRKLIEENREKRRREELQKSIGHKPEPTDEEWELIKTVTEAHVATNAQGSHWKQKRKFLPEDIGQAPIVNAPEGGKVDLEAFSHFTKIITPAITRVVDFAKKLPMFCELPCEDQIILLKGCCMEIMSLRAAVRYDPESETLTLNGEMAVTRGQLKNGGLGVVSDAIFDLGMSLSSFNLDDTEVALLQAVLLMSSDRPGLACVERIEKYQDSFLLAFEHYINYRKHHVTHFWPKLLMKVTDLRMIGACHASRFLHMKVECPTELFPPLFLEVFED
Method in brief: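 Cells (2500/well) were seeded, incubated 4 hrs at 37 C, dosed with a compound series, incubated 18 hrs, loaded with CCF4 dye for 2 hrs at RT, then read for fluorescence. Data were scaled between DMSO (0%) and 10 nM T3 (100%).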

[4] = qHTS assay for small molecule antagonists of retinoid X receptor alpha signaling (AID 588546; active = well fitted inhibition curve with a large enough effect in the signal ratio, with a control signal flat, not every such curve was filed as active; the % refers to the signal ratio;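 note: cells stimulated with 9-cis-retinoic acid as agonist; % is set by controls: 0 for no effect and ±100 for the full control effect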); details: HEK293T RXRa-UAS-bla, beta-lactamase ratio, antagonist mode; measured here: W530 green channel, cytotoxicity proxy
Method in brief: (§1)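 Beta-lactamase reporter inhibition, read as CCF4 fluorescence ratio (ex 405, em 460/530 nm) after 2 h at RT. HEK293T UAS-bla cells, 2500/well, were stimulated with 9-cis-RA at 500 or 100 nM final alongside test compound for 18 h at 37 C.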

[5] = molecular target: Retinoic acid receptor RXR-alpha (Homo sapiens) (UniProt P19793); experiment: as above; details: HEK293T RXRa-UAS-bla, beta-lactamase ratio, antagonist mode
Method in brief: as §1

[6] = molecular target: Thyroid hormone receptor beta (Homo sapiens) (UniProt P10828); experiment: qHTS assay for small molecule antagonists of thyroid hormone receptor beta signaling (AID 588547; active = well fitted inhibition curve with a large enough effect in the signal ratio, with a control signal flat, not every such curve was filed as active; the % refers to the signal ratio;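 note: cells stimulated with 0.4 nM T3 agonist during compound exposure; % is set by controls: 0 for no effect and ±100 for the full control effect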); details: TR-UAS-bla HEK293, beta-lactamase ratio, antagonist mode, 18 h
Method in brief: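 Inhibition of T3-driven (0.4nM final) beta-lactamase reporter activity was measured over 0.59 nM to 92 uM compound after 18 h at 37 C. The cells were GripTite HEK293 TR-UAS-bla in charcoal/dextran-stripped serum, with CCF4 ratio read-out and IC50 from Hill fits.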

[7] = molecular target: Voltage-gated inwardly rectifying potassium channel KCNH2 (Homo sapiens) (UniProt Q12809); experiment: qHTS Assay for Small Molecule Inhibitors of the Human hERG Channel Activity (AID 588834; active = well fitted curve in the direction sought with a large enough effect; an effect the other way counts as inactive or inconclusive;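 note: top concentration of the series differs between compounds; % is set by controls: 0 for no effect and ±100 for the full control effect; lower thallium flux fluorescence means stronger hERG block; nearly all actives have a fitted effect of over 50% in size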); details: U2OS BacMam hERG, FluxOR thallium flux fluorescence; series mostly up to 92.2 µM
Chain of Voltage-gated inwardly rectifying potassium channel KCNH2 (Homo sapiens) (Q12809 whole entry, looked up): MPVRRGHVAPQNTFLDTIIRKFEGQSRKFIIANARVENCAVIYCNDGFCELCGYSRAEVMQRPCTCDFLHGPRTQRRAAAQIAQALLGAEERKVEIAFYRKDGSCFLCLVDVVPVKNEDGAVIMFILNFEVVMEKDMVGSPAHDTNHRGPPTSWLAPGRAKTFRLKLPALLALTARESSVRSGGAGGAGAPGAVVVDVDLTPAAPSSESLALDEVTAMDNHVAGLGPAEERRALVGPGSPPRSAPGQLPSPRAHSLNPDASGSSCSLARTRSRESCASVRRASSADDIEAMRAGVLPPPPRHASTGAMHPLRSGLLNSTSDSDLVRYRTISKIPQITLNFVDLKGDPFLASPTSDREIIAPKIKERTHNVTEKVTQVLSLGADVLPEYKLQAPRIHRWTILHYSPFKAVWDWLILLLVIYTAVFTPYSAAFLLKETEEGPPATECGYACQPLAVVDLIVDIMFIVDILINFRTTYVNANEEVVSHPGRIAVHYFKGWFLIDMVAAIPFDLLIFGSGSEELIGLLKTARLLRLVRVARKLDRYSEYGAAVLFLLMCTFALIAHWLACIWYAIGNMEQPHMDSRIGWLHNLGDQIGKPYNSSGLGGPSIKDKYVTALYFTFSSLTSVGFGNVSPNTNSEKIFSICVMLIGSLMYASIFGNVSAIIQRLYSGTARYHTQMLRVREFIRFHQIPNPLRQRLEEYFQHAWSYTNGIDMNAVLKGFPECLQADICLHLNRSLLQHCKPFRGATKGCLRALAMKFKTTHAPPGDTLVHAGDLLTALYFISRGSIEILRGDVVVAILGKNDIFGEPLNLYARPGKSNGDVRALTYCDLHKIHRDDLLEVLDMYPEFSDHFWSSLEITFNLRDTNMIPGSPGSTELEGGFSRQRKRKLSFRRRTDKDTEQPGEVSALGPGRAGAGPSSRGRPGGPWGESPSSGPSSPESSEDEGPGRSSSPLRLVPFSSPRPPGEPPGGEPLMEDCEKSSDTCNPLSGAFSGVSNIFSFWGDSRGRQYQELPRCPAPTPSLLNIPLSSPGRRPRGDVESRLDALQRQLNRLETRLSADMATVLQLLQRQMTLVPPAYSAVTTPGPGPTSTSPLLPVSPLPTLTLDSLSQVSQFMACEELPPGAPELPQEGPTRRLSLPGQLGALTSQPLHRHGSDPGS
Method in brief: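 Homogeneous FluxOR thallium flux assay using hERG-expressing U2OS cells (BacMam). Compound treatment about 10 minutes preceded stimulation; reduced fluorescence taken as channel block.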

[8] = qHTS assay for small molecule agonists of the antioxidant response element (ARE) signaling pathway (AID 651741; active = well fitted activation curve with a large enough effect in the signal ratio; the % refers to the signal ratio; note: % of control where 0% means no effect); details: HepG2 ARE-bla reporter, beta-lactamase FRET ratio, 16 h; series mostly up to 96 µM
Method in brief: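 Beta-lactamase reporter under ARE control in HepG2 cells, 2,000 per well, was induced by 16 h compound treatment at 37 C. Read-out was fluorescence from LiveBLAzer B/G FRET substrate after 2 h at room temperature.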

[9] = qHTS assay for small molecule activators of the p53 signaling pathway (AID 651743; active = well fitted activation curve with a large enough effect in the signal ratio, not every such curve was filed as active; the % refers to the signal ratio; note: % of control where 0% means no effect); details: HCT-116 p53RE-bla, beta-lactamase FRET ratio, 16 h; stronger effect = higher value
Method in brief: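 After 16 hours compound treatment at 37 C, HCT-116 cells stably expressing p53RE-driven beta-lactamase were loaded with LiveBLAzer B/G FRET substrate for 2 hours at room temperature. Fluorescence intensity served as the p53 activation read-out.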

[10] = qHTS assay for small molecule activators of the nuclear factor-kappa B (NF-kB) signaling pathway (AID 651749; active = well fitted activation curve with a large enough effect in the signal ratio; the % refers to the signal ratio; note: % of control where 0% means no effect); details: NF-kB-bla ME-180 cells, beta-lactamase FRET ratio, 16 h; stronger effect = higher value
Method in brief: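 Activation measured after 16 hr compound treatment at 37C, 5% CO2, of 2,000 ME-180 cells/well stably expressing an NF-kB response element–driven beta-lactamase reporter, via FRET-disruption fluorescence.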

[11] = qHTS assay for small molecule disruptors of the mitochondrial membrane potential - 1 hr assay (AID 651754); details: series mostly up to 92.2 µM; note: % is set by controls: 0 for no effect and ±100 for the full control effect; nearly all actives have a fitted effect of over 35% in size
Method in brief: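 Loss of mitochondrial potential shifts the cationic dye from red mitochondrial aggregates to green cytoplasmic monomers. Cells (HepG2) are treated with compound for 1 hr before a 30 min dye incubation at 37C.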

[12] = qHTS assay for small molecule disruptors of the mitochondrial membrane potential - 5 hr assay (AID 651755); details: JC-1-type ratio dye; series mostly up to 92.2 µM; note: % is set by controls: 0 for no effect and ±100 for the full control effect; nearly all actives have a fitted effect of over 40% in size
Method in brief: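 Membrane-potential dye readout: red aggregate (540 ex/590 em) versus green monomer (490 ex/535 em) fluorescence after 30 min dye loading, following 5 hr compound exposure at 37C of overnight-plated HepG2 cells.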

[13] = molecular target: Tumor necrosis factor (Homo sapiens) (UniProt P01375); experiment: qHTS assay to identify small molecules that stimulate Tumor Necrosis Factor-alpha (TNF-alpha) secretion (AID 651757; active = well fitted curve in the direction sought with a large enough effect in the signal ratio; the % refers to the signal ratio; note: 0% is about no effect); details: Human cells, HTRF 665/615 ratio; series mostly up to 92.2 µM
Chain of Tumor necrosis factor (Homo sapiens) (P01375 whole entry, looked up): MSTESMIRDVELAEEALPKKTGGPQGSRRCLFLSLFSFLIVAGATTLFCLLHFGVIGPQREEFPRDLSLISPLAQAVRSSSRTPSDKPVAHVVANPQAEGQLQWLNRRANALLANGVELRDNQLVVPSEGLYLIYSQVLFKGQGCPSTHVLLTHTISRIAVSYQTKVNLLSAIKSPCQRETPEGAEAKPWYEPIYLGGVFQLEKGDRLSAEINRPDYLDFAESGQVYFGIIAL
Method in brief: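 Human monocytic THP-1 cells are plated, treated with compound and held at 37 C for 17 hrs. Labeled anti-TNF-alpha antibody mixture is then added; after 3 hr at room temperature, TR-FRET signal reports secreted TNF-alpha.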

[14] = qHTS assay to identify small molecules that stimulate interleukin-8 (IL-8) secretion (AID 651758; active = well fitted activation curve with a large enough effect in the signal ratio; the % refers to the signal ratio; note: 0% is about no effect); details: HTRF ratio (665/615); series mostly up to 92.2 µM
Method in brief: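 Secreted IL-8 measured homogeneously by TR-FRET (two labelled anti-IL-8 antibodies, 1-3 h at room temperature) after a 16 h, 37 C compound treatment of THP-1 cells at 2000 cells/well.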

[15] = qHTS assay for environmental chemicals that activate the Aryl hydrocarbon Receptor (AhR) signaling pathway (AID 651777; active = well fitted curve in the direction sought with a large enough effect; an effect the other way counts as inactive or inconclusive; note: % of control where 0% means no effect; nearly all actives have a fitted effect of over 15% in size); details: 1A2-DRE human hepatoma cells, luciferase, 24 h; activation: stronger effect = higher value
Method in brief: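 Quantitative HTS in stably transfected human liver-derived cells whose luciferase gene sits downstream of the CYP1A2 promoter and dioxin response element. After 24 hr exposure at 37 C, One-Glo luminescence was measured.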

[16] = molecular target: Peroxisome proliferator-activated receptor alpha (Homo sapiens) (UniProt Q07869); experiment: qHTS assay for small molecule agonists of the peroxisome proliferator-activated receptor alpha (PPARalpha) signaling pathway (AID 651778; active = well fitted curve in the direction sought with a large enough effect; an effect the other way counts as inactive or inconclusive; note: % of control where 0% means no effect); details: PathHunter PPARalpha complementation, chemiluminescence, 6 h; stronger effect = higher value
Chain of Peroxisome proliferator-activated receptor alpha (Homo sapiens) (Q07869 whole entry, looked up): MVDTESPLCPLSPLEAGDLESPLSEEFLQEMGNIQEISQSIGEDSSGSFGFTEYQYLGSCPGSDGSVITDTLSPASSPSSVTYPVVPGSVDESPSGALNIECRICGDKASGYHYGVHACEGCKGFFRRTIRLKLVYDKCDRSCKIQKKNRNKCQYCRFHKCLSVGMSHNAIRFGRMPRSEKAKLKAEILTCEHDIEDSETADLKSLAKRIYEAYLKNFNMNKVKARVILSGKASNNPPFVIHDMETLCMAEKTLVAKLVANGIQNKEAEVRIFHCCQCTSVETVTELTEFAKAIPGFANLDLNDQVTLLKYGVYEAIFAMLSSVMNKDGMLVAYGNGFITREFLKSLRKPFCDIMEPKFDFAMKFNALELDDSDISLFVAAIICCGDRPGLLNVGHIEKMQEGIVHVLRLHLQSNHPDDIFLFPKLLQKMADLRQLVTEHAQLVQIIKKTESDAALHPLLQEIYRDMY
Method in brief: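 Chemiluminescence from complemented enzyme reported PPARalpha activation in cells after 6 hr of compound treatment at 37 C. The detection reagent was incubated for 60 min at room temperature, and compounds were scored as agonists.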

[17] = qHTS assay for small molecule agonists of the antioxidant response element (ARE) signaling pathway measured by Nrf2-dependant transcriptional activity (AID 720636; active = well fitted curve in the direction sought with a large enough effect in the repeat runs; an effect the other way counts as inactive or inconclusive; note: % of control where 0% means no effect); details: ARE-luc HepG2, Nrf2 luciferase reporter, 16 h; series mostly up to 92.4 µM
Method in brief: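 Quantitative HTS format in HepG2 cells stably expressing an ARE-luciferase reporter; 16 hr compound treatment at 37 C, luciferase signal detected with ONE-Glo.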

[18] = qHTS assay for small molecule antagonists of the retinoid-related orphan receptor gamma (ROR-gamma) signaling pathway - cell viability counter screen (AID 720652; active = well fitted curve in the direction sought with a large enough effect in the repeat runs; an effect the other way counts as inactive or inconclusive;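 note: CHO reporter cells with doxycycline-induced ROR-gamma expression; compound exposure lasted 16 hr before ATP read; % is set by controls: 0 for no effect and ±100 for the full control effect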); details: RORgamma reporter cell line viability counter screen; series mostly up to 92.2 µM
Method in brief: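 Steps: seed CHO cells bearing TET-inducible ROR and ROR response element-luciferase; rest 5 hr at 37 C; add compound, then doxycycline; incubate 16 hr; add CellTiter-Glo and read luminescence as ATP-based viability.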

[19] = qHTS assay for small molecule agonists of the antioxidant response element (ARE) signaling pathway measured by Nrf2-dependant transcriptional activity - cell viability counter screen (AID 720653; active = well fitted curve in the direction sought with a large enough effect in the repeat runs; an effect the other way counts as inactive or inconclusive; note: % is set by controls: 0 for no effect and ±100 for the full control effect); details: ARE-bla HepG2 viability, CellTiter-Glo ATP luminescence, 16 h; stronger effect = lower value
Method in brief: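 Cytotoxicity counter screen: intracellular ATP quantified by CellTiter-Glo luminescence in the same ARE-bla HepG2 plates, after 16 h compound exposure and a 2 h beta-lactamase substrate step.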

[20] = molecular target: Nuclear receptor ROR-gamma (Homo sapiens) (UniProt P51449); experiment: qHTS assay for small molecule antagonists of the retinoid-related orphan receptor gamma (ROR-gamma) signaling pathway (AID 651802; active = well fitted curve in the direction sought with a large enough effect; an effect the other way counts as inactive or inconclusive;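 note: CHO cells with doxycycline-induced ROR-gamma expression; % is set by controls: 0 for no effect and ±100 for the full control effect; nearly all actives have a fitted effect of over 60% in size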); details: ROR-gamma antagonist cell reporter assay; series mostly up to 92.2 µM
Chain of Nuclear receptor ROR-gamma (Homo sapiens) (P51449 whole entry, looked up): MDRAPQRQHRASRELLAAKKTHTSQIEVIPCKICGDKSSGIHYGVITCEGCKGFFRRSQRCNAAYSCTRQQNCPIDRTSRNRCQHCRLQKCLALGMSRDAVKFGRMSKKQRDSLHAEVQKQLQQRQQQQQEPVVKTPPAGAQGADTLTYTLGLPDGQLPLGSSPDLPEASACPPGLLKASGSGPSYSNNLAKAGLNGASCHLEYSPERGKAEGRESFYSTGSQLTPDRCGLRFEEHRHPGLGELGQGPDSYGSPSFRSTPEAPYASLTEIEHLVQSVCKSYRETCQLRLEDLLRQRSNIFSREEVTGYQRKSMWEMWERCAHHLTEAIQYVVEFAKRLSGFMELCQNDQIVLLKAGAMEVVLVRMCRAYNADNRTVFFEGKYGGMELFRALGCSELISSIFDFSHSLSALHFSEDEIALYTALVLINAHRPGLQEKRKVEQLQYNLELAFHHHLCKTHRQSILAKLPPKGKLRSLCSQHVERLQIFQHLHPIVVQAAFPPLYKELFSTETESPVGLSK
Method in brief: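 Steps: cells dispensed; compound or DMSO transferred by pin tool; doxycycline added to induce the ROR response element-driven luciferase; plates held 16hr at 37C; ONE-Glo added and luminescence measured.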

CC(=O)Nc1ccccc1C
-11.2%: max response [4]
-2.35%: max response [1]
inactive: outcome [2] | outcome [3] | max response [5] 2.75% | activity change % (negative = inhibition) [6] 4.18% | Potency [7] | Potency [8] | activation [9] 0.555% | activation [10] -0.805% | Potency [11] | Potency [12] | Potency [13] | Potency [14] | activation [15] -0.35% | max response [16] -1.36% | outcome [17] | Potency [18] | max response [19] -6.99%

CC(C)Nc1ccccc1
-11%: max response [1]
inactive: outcome [2] | outcome [3] | max response [5] 3.31% | activity change % (negative = inhibition) [6] -21.8% | Potency [7] | Potency [8] | activation [9] -0.311% | activation [10] 0.185% | Potency [11] | Potency [12] | Potency [13] | Potency [14] | activation [15] 0.225% | max response [16] -3.92% | Potency [20] | outcome [17] | Potency [18] | max response [19] -8.81%
-12.9%: max response [4]

CC(=O)c1ccccn1
-3.87%: max response [4]
-4.17%: max response [1]
inactive: outcome [2] | outcome [3] | max response [5] -5.68% | activity change % (negative = inhibition) [6] -7.89% | Potency [7] | Potency [8] | activation [9] -1.74% | activation [10] -1.25% | Potency [11] | Potency [12] | Potency [13] | Potency [14] | activation [15] -0.723% | Potency [20] | outcome [17] | Potency [18] | max response [19] 5.72%

Cc1cc(C)cc(N)c1
1.47%: max response [4]
inactive: outcome [2] | outcome [3] | max response [5] 9.88% | activity change % (negative = inhibition) [6] -11.7% | Potency [7] | Potency [8] | activation [9] -1.89% | activation [10] 0.882% | Potency [11] | Potency [12] | Potency [13] | activation [15] 2.65% | max response [16] -1.33% | Potency [20] | outcome [17] | max response [19] -5.34%
-7.06%: max response [1]

Cc1ccc2ncccc2c1
-2.62%: max response [4]
-4.8%: max response [1]
inactive: outcome [2] | outcome [3] | max response [5] 2.87% | activity change % (negative = inhibition) [6] 1.73% | Potency [7] | Potency [8] | activation [9] -3.29% | activation [10] -1.62% | Potency [11] | Potency [12] | Potency [13] | activation [15] 3.02% | max response [16] -2.02% | Potency [20] | outcome [17] | Potency [18] | max response [19] 5.85%

CC(C)C=O
3.23%: max response [1]
inactive: outcome [2] | outcome [3] | max response [5] 8.49% | activity change % (negative = inhibition) [6] -10% | Potency [7] | Potency [8] | activation [9] 0.787% | activation [10] -1.3% | Potency [11] | Potency [12] | Potency [13] | Potency [14] | max response [16] -0.412% | Potency [20] | outcome [17] | Potency [18] | max response [19] -2.28%
-14.5%: max response [4]
